# Where “and” joins values, the source holds several entries; their conditions need not be identical. Identical values can stand only once. For some assays here: Entries with a potency or affinity are not part of this list. Calls of active or inactive are those of the source. Unless noted, how the calls were made is not given here.
# How the values were obtained:
# [1] = polyglutamine-triggered caspase-3 activation inhibitors, cell-based (AID 1583); conditions: polyglutamine-induced caspase-3 activation, cell assay; stronger effect = higher value;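 tested at 10 µM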
# [2] = suppressors of polyQ aggregation in yeast, 75Q-TubU reporter (AID 1593); conditions: Yeast 75Q polyglutamine aggregation reporter
# [3] = rescue of polyQ-huntingtin neuronal dysfunction in worms, whole organism, C. elegans mechanosensory neurons, N-terminal huntingtin (AID 1599); conditions: touch response, stronger effect = higher value
# [4] = inhibitors of mitochondrial cytochrome c release, biochemical, purified mitochondria (AID 1603); conditions: stronger effect = lower value;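 further: mouse liver mitochondria challenged with calcium chloride; signal normalized to the plate average as 100%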
# [5] = inhibitors of polyQ protein aggregation (AID 1604); conditions: polyglutamine-induced protein aggregation inhibition assay; stronger effect = higher value; tested at 2.5 µM
# [6] = enhancers of glutamate uptake in motor neurons, MN-1 cell line (AID 1612); conditions: MN-1 motor neuron cells, stronger effect = higher value;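 further: tested at 1 µM final; 0% = mean of DMSO vehicle wells on each plate; positive means more glutamate uptake than control and negative means less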
# [7] = suppressors of polyglutamine aggregation in yeast, 75Q-TubH (AID 1616); conditions: S. cerevisiae 75Q-TubH polyglutamine aggregation suppression; stronger effect = higher value
# [8] = hESC survival regulators, cell-based (AID 493140); conditions: human embryonic stem cell survival screen; stronger effect = higher value;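 further: cells exposed to compounds for four days before counting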
# [9] = Cy5 fluorescence interference with SSB-bound oligo, artefact control for HCV NS3 helicase inhibitor project, biochemical, NIH Clinical Collection, E. coli SSB (AID 743268)
# [10] = test system: Hepatitis C virus NS3 helicase; test: HCV NS3 helicase inhibitors, primary screen, biochemical, fluorescence polarization, NIH Clinical Collection (AID 743270); conditions: NS3 helicase binding to Cy5-dT15 DNA, stronger effect = higher value, concentration not given here
# [11] = target: Single-stranded DNA-binding protein (Escherichia coli (strain K12)) (UniProt P0AGE0); test: E. coli SSB displacement from DNA, counter-screen for HCV NS3 helicase inhibitor project, biochemical, fluorescence polarization, NIH Clinical Collection (AID 743271; in the data active means inhibition above about 28%); conditions: stronger effect = higher value, concentration not given here
# [12] = fluorescence interference in NS3h assay format, artefact control for HCV NS3 helicase inhibitor project, biochemical, NIH Clinical Collection (AID 743272); conditions: fluorescence interference counterscreen, stronger effect = lower value;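 further: HCV NS3 helicase with a Cy5 labelled single stranded DNA probe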
# [13] = modulation of C. elegans fzo-1 (AID 1259413);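 further: fzo-1 mutant C. elegans worms in liquid wells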; conditions: C. elegans fzo-1 modulator screen, mean read-out; stronger effect = higher value
# [14] = target: NAD(+) hydrolase SARM1 (Homo sapiens) (UniProt Q6SZW1); test: SARM1 TIR NADase inhibitors, cell lysate, NAD-Glo luminescence (AID 1508614;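 active means compound whose remaining NAD level is above about 45 nM, limit read from the data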); conditions: SAM-TIR HEK293T lysate NADase, at 1 µM, stronger effect = higher value
# [15] = target: Mitogen-activated protein kinase 7 (Homo sapiens) (UniProt Q13164); test: ERK5 transactivation activators in reporter cells, primary screen, cell-based, HTS (AID 1508626;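 active means luciferase signal above three times the same-plate solvent-only control wells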;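 further: luciferase driven by Gal4-ERK5 fusion binding five Gal4 sites before minimal TATA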); conditions: HeLa Gal4-ERK5 transactivation, 18 h, at 5 µM, stronger effect = higher value
# [16] = viability rescue of complex I mutant cybrids, primary screen, cell-based, galactose medium, ATP luminescence (AID 1645843;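 active means z-score of at least 1.8 in each of two replicates, scored against plate mean and spread of sample wells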;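 further: positive z means more ATP and so rescue of galactose-driven cybrid death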); conditions: complex I mutant cybrid cells, 72 h, stronger effect = higher value
# R275C/beta2Delta = test: modulators of BK channel variants, profiling panel, selectivity assay, cell-based, U2OS BacMam, thallium flux, beta subunits (AID 1259406;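 active means thallium flux through the channel raised or lowered by more than 3 SD from vehicle-only wells, actives on both sides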;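 further: initial slope of Thallos dye fluorescence rise after thallium is added; log ratio against the mean of 0.3% DMSO vehicle wells on the same plate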); conditions: at 30 µM
# R275C/beta4 = test: as above; conditions: at 30 µM
# R275C/Slo1WT/beta2 = test: as above; conditions: at 30 µM
# [17] = ICB984 medulloblastoma cell growth inhibition, synergistic combos for chromothripsis tumors, cisplatin or BGB combos (AID 1671451); conditions: ICB984 medulloblastoma cells, drug combinations, stronger effect = higher value;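 further: cells exposed for 96 hours before readout; 0% = vehicle DMSO and 100% = killing by high DMSO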
# Sequence of NAD(+) hydrolase SARM1 (Homo sapiens) (Q6SZW1 whole entry, looked up, the tested form may be a part): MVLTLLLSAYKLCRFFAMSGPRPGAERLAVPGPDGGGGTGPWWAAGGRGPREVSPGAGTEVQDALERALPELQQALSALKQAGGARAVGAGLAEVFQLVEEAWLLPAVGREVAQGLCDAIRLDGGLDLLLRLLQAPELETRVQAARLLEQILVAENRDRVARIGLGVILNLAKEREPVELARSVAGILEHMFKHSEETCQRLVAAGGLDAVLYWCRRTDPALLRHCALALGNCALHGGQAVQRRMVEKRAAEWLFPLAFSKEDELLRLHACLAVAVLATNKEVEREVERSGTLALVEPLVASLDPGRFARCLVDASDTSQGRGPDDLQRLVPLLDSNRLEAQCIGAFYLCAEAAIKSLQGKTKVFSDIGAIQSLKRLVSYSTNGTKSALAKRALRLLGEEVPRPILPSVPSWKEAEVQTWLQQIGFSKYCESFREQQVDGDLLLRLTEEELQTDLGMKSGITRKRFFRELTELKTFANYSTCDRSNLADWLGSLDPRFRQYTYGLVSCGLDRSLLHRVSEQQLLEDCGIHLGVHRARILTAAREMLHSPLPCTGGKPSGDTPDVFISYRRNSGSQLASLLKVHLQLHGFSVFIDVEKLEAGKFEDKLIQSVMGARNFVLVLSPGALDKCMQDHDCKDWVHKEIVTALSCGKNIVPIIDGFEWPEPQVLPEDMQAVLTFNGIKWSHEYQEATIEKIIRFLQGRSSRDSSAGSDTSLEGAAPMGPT
# Sequence of Mitogen-activated protein kinase 7 (Homo sapiens) (Q13164 whole entry, looked up, the tested form may be a part): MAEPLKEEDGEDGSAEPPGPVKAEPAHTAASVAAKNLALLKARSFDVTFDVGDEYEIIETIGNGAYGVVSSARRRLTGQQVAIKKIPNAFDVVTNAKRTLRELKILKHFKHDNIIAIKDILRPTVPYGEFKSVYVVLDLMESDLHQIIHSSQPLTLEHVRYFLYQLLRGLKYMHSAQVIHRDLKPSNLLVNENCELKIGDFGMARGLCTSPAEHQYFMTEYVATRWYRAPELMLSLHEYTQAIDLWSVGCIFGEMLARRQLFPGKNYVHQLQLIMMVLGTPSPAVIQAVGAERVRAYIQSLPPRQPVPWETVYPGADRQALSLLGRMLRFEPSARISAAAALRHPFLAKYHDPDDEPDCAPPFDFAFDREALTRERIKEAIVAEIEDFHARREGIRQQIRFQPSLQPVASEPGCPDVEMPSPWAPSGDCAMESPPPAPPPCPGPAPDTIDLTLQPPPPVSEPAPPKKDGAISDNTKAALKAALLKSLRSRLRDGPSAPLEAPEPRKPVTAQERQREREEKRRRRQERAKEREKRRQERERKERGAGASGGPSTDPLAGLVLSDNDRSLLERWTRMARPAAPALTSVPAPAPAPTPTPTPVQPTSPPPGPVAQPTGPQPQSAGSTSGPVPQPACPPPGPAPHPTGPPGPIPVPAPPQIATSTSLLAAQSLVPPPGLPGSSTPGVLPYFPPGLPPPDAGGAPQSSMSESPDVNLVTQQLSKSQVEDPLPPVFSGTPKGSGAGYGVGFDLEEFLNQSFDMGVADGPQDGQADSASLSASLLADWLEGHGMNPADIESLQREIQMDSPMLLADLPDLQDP
smiles,measurement,setting,value
NC12CC3CC(CC(C3)C1)C2,inhibition,[1],-8.1%
same,score,[2],1.77
same,rescue above control,[3],-3.19
same,cytochrome c release ratio,[4],0.94
same,inhibition of aggregation,[5],63.2%
same,glutamate uptake change,[6],-5.28%
same,aggregation suppression score,[7],1.59
same,survival,[8],4.42 (inactive)
same,fluorescence ratio,[9],0.99 (inactive)
same,inhibition,[10],-0.45% (inactive)
same,inhibition,[11],-1.24% (inactive)
same,fluorescence ratio,[12],0.97 (inactive)
same,mean signal,[13],230 (inactive)
same,remaining NAD,[14],10 nM (inactive)
same,luciferase signal,[15],44 AU (inactive)
same,z-score,[16],0.28 (inactive) and 0.225 (inactive) and 0.335 (inactive)
same,log fold change Tl+ flux,R275C/beta2Delta,0.045 (inactive)
same,log fold change Tl+ flux,R275C/beta4,-0.0136 (inactive)
same,log fold change Tl+ flux,R275C/Slo1WT/beta2,0.0148 (inactive)
O=C1CCC(N2C(=O)c3ccccc3C2=O)C(=O)N1 (stereo not given),inhibition,[1],8.81%
same,score,[2],1.27
same,rescue above control,[3],21.9
same,cytochrome c release ratio,[4],1.09
same,inhibition of aggregation,[5],81%
same,glutamate uptake change,[6],-12.1%
same,aggregation suppression score,[7],1.48
same,survival,[8],19.2 (inactive)
same,fluorescence ratio,[9],1.04 (inactive)
same,inhibition,[10],-1.36% (inactive)
same,inhibition,[11],-1.24% (inactive)
same,fluorescence ratio,[12],0.99 (inactive)
same,mean signal,[13],238 (inactive)
same,remaining NAD,[14],10 nM (inactive)
same,luciferase signal,[15],36 AU (inactive)
same,log fold change Tl+ flux,R275C/beta2Delta,0.0347 (inactive)
same,log fold change Tl+ flux,R275C/beta4,-0.108 (inactive)
same,log fold change Tl+ flux,R275C/Slo1WT/beta2,-0.0685 (inactive)
CCOC(=O)[C@H](CCc1ccccc1)N[C@H]1CCc2ccccc2N(CC(=O)O)C1=O,fluorescence ratio,[9],1.03 (inactive)
same,inhibition,[10],-1.98% (inactive)
same,inhibition,[11],2.98% (inactive)
same,fluorescence ratio,[12],1.04 (inactive)
same,mean signal,[13],261 (inactive)
same,remaining NAD,[14],10 nM (inactive)
same,luciferase signal,[15],92 AU (inactive)
same,z-score,[16],0.145 (inactive)
same,log fold change Tl+ flux,R275C/beta2Delta,0.041 (inactive)
same,log fold change Tl+ flux,R275C/beta4,-0.0252 (inactive)
same,log fold change Tl+ flux,R275C/Slo1WT/beta2,-0.00529 (inactive)
CC[C@H](C)C(=O)O[C@H]1C[C@@H](C)C=C2C=C[C@H](C)[C@H](CC[C@@H]3C[C@@H](O)CC(=O)O3)[C@H]21,inhibition,[1],-14.6%
same,score,[2],-1.08
same,rescue above control,[3],-2.24
same,cytochrome c release ratio,[4],0.75
same,inhibition of aggregation,[5],26.5%
same,glutamate uptake change,[6],-19%
same,aggregation suppression score,[7],0.603
same,survival,[8],2.08 (inactive)
same,fluorescence ratio,[9],1.1 (inactive)
same,inhibition,[10],3.18% (inactive)
same,inhibition,[11],3.34% (inactive)
same,fluorescence ratio,[12],0.96 (inactive)
same,mean signal,[13],253 (inactive)
same,remaining NAD,[14],10 nM (inactive)
same,luciferase signal,[15],60 AU (inactive)
same,z-score,[16],-0.3 (inactive) and -0.62 (inactive) and -0.095 (inactive)
same,log fold change Tl+ flux,R275C/beta2Delta,0.0172 (inactive)
same,log fold change Tl+ flux,R275C/beta4,0.0477 (inactive)
same,log fold change Tl+ flux,R275C/Slo1WT/beta2,-0.0508 (inactive)
c1ccc([C@H]2CN3CCSC3=N2)cc1,inhibition,[1],60.8%
same,score,[2],1.41
same,rescue above control,[3],-9.67
same,cytochrome c release ratio,[4],0.88
same,inhibition of aggregation,[5],72.2%
same,glutamate uptake change,[6],4.54%
same,aggregation suppression score,[7],1.54
same,survival,[8],17.8 (inactive) and 98.4 (inactive)
same,remaining NAD,[14],10 nM (inactive)
same,luciferase signal,[15],44 AU (inactive)
same,z-score,[16],0.83 (inactive) and -0.1 (inactive)
CC1(C)O[C@@H]2[C@@H](CO[C@@]3(COS(N)(=O)=O)OC(C)(C)O[C@@H]23)O1,fluorescence ratio,[9],1.04 (inactive)
same,inhibition,[10],-0.4% (inactive)
same,inhibition,[11],-6.26% (inactive)
same,fluorescence ratio,[12],1.02 (inactive)
same,mean signal,[13],229 (inactive)
same,remaining NAD,[14],10 nM (inactive)
same,luciferase signal,[15],24 AU (inactive)
same,z-score,[16],-0.1 (inactive)
same,log fold change Tl+ flux,R275C/beta2Delta,0.0245 (inactive)
same,log fold change Tl+ flux,R275C/beta4,-0.0182 (inactive)
same,log fold change Tl+ flux,R275C/Slo1WT/beta2,0.00527 (inactive)
CC1COc2c(N3CCN(C)CC3)c(F)cc3c(=O)c(C(=O)O)cn1c23 (stereo not given),inhibition,[1],10.8%
same,score,[2],1.04
same,rescue above control,[3],-6.02
same,cytochrome c release ratio,[4],1.57
same,inhibition of aggregation,[5],67.8%
same,glutamate uptake change,[6],-4.74%
same,aggregation suppression score,[7],1.18
same,survival,[8],10.6 (inactive)
same,fluorescence ratio,[9],0.99 (inactive)
same,inhibition,[10],-2.27% (inactive)
same,inhibition,[11],2.57% (inactive)
same,fluorescence ratio,[12],0.87 (inactive)
same,mean signal,[13],237 (inactive)
same,remaining NAD,[14],10 nM (inactive)
same,luciferase signal,[15],60 AU (inactive)
same,inhibition,"[17]; BGB IC20 combo, at 0.005 µM",-17.9% and -25.7% and 9.81%
same,inhibition,"[17]; BGB IC40 combo, at 0.005 µM",-33.2% and -21.8% and -24%
same,inhibition,"[17]; BGB IC40 combo, at 0.05 µM",-26.1% and 10.2% and -18.3%
same,inhibition,[17]; at 0.5 µM,-27.6% (inactive) and 4.56% (inactive) and -22.5% (inactive)
same,inhibition,"[17]; cisplatin combo, at 0.05 µM",-29.6% and 10.2% and -23%
same,inhibition,"[17]; cisplatin combo, at 0.5 µM",-35.8% and -11.2% and -26.4%
same,inhibition,"[17]; cisplatin combo, at 5 µM",-56.5% and 3.02% and -28.7%
same,inhibition,"[17]; measured here: 5 uM single agent, at 5 µM",-20% and 15.7% and -1.17%
same,log fold change Tl+ flux,R275C/beta2Delta,-0.03 (inactive)
same,log fold change Tl+ flux,R275C/beta4,0.0112 (inactive)
same,log fold change Tl+ flux,R275C/Slo1WT/beta2,0.0308 (inactive)
OC(Cn1cncn1)(Cn1cncn1)c1ccc(F)cc1F,inhibition,[1],-12.6%
same,score,[2],0.67
same,rescue above control,[3],-3.31
same,cytochrome c release ratio,[4],0.79
same,inhibition of aggregation,[5],0%
same,glutamate uptake change,[6],-9.51%
same,aggregation suppression score,[7],0.253
same,fluorescence ratio,[9],1.05 (inactive)
same,inhibition,[10],-3.18% (inactive)
same,inhibition,[11],-4.29% (inactive)
same,fluorescence ratio,[12],1.02 (inactive)
same,mean signal,[13],277 (inactive)
same,remaining NAD,[14],14 nM (inactive)
same,luciferase signal,[15],32 AU (inactive)
same,z-score,[16],1.3 (inactive) and 0.555 (inactive)
same,log fold change Tl+ flux,R275C/beta2Delta,0.0182 (inactive)
same,log fold change Tl+ flux,R275C/beta4,0.0436 (inactive)
same,log fold change Tl+ flux,R275C/Slo1WT/beta2,0.0134 (inactive)
CC1=C(/C=C/C(C)=C/C=C/C(C)=C/C(=O)O)C(C)(C)CCC1,inhibition,[1],16%
same,score,[2],0.91
same,rescue above control,[3],3.71
same,cytochrome c release ratio,[4],3.67
same,inhibition of aggregation,[5],19.4%
same,glutamate uptake change,[6],-29.4%
same,aggregation suppression score,[7],0.795
same,survival,[8],12.6 (inactive) and 136 (inactive)
same,fluorescence ratio,[9],1.02 (inactive)
same,inhibition,[10],1.36% (inactive)
same,inhibition,[11],2.57% (inactive)
same,fluorescence ratio,[12],0.87 (inactive)
same,mean signal,[13],223 (inactive)
same,remaining NAD,[14],10 nM (inactive)
same,luciferase signal,[15],20 AU (inactive)
same,log fold change Tl+ flux,R275C/beta2Delta,0.0707 (inactive)
same,log fold change Tl+ flux,R275C/beta4,-0.0336 (inactive)
same,log fold change Tl+ flux,R275C/Slo1WT/beta2,-0.0605 (inactive)
N[C@@H]1CONC1=O,inhibition,[1],3.67%
same,score,[2],1.72
same,rescue above control,[3],-2.84
same,cytochrome c release ratio,[4],0.8
same,inhibition of aggregation,[5],65.4%
same,glutamate uptake change,[6],-3.66%
same,aggregation suppression score,[7],1.32
same,survival,[8],4.33 (inactive)
same,fluorescence ratio,[9],0.99 (inactive) and 1.05 (inactive)
same,inhibition,[10],5.94% (inactive) and -1.36% (inactive)
same,inhibition,[11],2.98% (inactive) and 0.29% (inactive)
same,fluorescence ratio,[12],0.95 (inactive) and 1.03 (inactive)
same,mean signal,[13],211 (inactive)
same,remaining NAD,[14],10 nM (inactive)
same,luciferase signal,[15],64 AU (inactive)
same,z-score,[16],0.55 (inactive) and 0.975 (inactive)
same,log fold change Tl+ flux,R275C/beta2Delta,0.0216 (inactive) and -0.0265 (inactive)
same,log fold change Tl+ flux,R275C/beta4,0.00356 (inactive)
same,log fold change Tl+ flux,R275C/Slo1WT/beta2,-0.00809 (inactive)
